Reference: PubChem BioAssay
Values without a mark were called inactive. Some of the results follow. Calls of active or inactive are those of the source.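 Rule for the calls, unless noted: active = mean inhibition above 46.68%, the untreated control wells mean plus 3 SD; inactive = the rest.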

Tests used:
[1] = target: Nuclear receptor coactivator 3 (Homo sapiens) (UniProt Q9Y6Q9); test: SRC3 coactivator transcriptional activity inhibitors, confirmation, cell-based, luminescence, quadruplicate (AID 588792;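 active = mean inhibition over 43.08%, the solvent-only control mean plus 3 SD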;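 note: 0% = DMSO treated cells and 100% = gossypol at 36 µM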); settings: HEK293 GAL4-SRC3 luciferase reporter, at 3.6 µM, hits give high values
[2] = system: transactivating tegument protein VP16 (Human herpesvirus 1), Gal4-VP16 luciferase reporter; test: VP16 transactivation inhibitors, counter-screen for SRC3 inhibitor project, cell-based, luminescence, high throughput (AID 588794; in the data active = inhibition above about 30%); settings: mammalian cells, VP16-driven luciferase reporter luminescence; at 3.6 µM; hits give high values
[3] = target: Nuclear receptor coactivator 1 (Homo sapiens) (UniProt Q15788); test: SRC1 coactivator transcriptional activity inhibitors, confirmation, cell-based, luminescence, quadruplicate (AID 588820); settings: HEK293 GAL4-SRC1 luciferase reporter, at 3.6 µM, hits give high values;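 note: 0% = DMSO wells and 100% = gossypol 36 µM treated wells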
[4] = VP16 transactivation inhibitors, counter-screen for SRC1 inhibitor project, cell-based, luminescence, high throughput (AID 588824; in the data active = inhibition above about 25%); settings: cell-based VP16 transactivation luciferase luminescence; at 3.6 µM; hits give high values
[5] = StAR promoter reporter inhibitors, counter-screen for LRH-1 inverse agonist project, cell-based, luminescence, high throughput (AID 651611; in the data active = inhibition above about 28%); settings: StAR promoter luciferase reporter counterscreen, at 3.6 µM, hits give high values
[6] = target: Nuclear receptor subfamily 5 group A member 2 (Homo sapiens) (UniProt O00482); test: LRH-1 (NR5A2) inverse agonists, retest, confirmation, cell-based, luminescence (AID 651613; in the data active = inhibition above about 42%;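 note: HEK293T cells co-transfected with LRH-1 and StAR promoter luciferase reporter; 0% = vehicle wells and 100% = parental cells lacking receptor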); settings: cell-based LRH-1 luciferase reporter, inverse agonism; at 3.6 µM; hits give high values
[7] = target: Steroidogenic factor 1 (Homo sapiens) (UniProt Q13285); test: SF1 (NR5A1) inverse agonists, counter-screen for LRH-1 inverse agonist project, cell-based, luminescence, high throughput (AID 651614; in the data active = inhibition above about 44%;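 note: cells cotransfected with StAR promoter reporter and SF1 expression vector; 0% = vehicle on cells with receptor and 100% = vehicle on cells lacking receptor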); settings: cell-based SF1 luciferase reporter, at 3.6 µM, hits give high values
[8] = VP16 transactivation reporter inhibitors, counter-screen for LRH-1 inverse agonist project, cell-based, luminescence, high throughput (AID 651615; in the data active = inhibition above about 33%); settings: Gal4-VP16 luciferase reporter cells, at 3.6 µM, hits give high values
[9] = target: Photoreceptor-specific nuclear receptor (Homo sapiens) (UniProt Q9Y5X4); test: NR2E3 agonist confirmation in cells, cell-based, luminescence, CHO-S two-hybrid (AID 624378;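 active = average inhibition above a cutoff equal to the mean inhibition of all tested compounds plus one SD, cut at about 70% in these data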;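 note: 0% = DMSO in NR2E3 cells and 100% = DMSO in cells lacking NR2E3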); settings: CHO-S mammalian two-hybrid NR2E3-NCOR, luciferase luminescence; at 3.98 µM; hits give high values
[10] = GAL4-VP16 reporter modulators, confirmation, counter-screen for NR2E3 agonist project, cell-based, luminescence, CHO-S, high throughput (AID 624379;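 active = mean inhibition above a cutoff equal to the average over all tested compounds plus one standard deviation, cut at about 70% in these data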;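 note: 0% = DMSO with VP16-transfected cells and 100% = DMSO with cells lacking VP16; higher means less reporter light so more repression of VP16 activity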); settings: CHO-S GAL4-VP16 luciferase reporter, at 3.98 µM, hits give high values
[11] = system: transactivating tegument protein VP16 (Human herpesvirus 1); test: VP16 transactivation reporter inhibitors, counter-screen for SRC2 inhibitor project, cell-based, luminescence, single concentration (AID 652007; in the data active = inhibition above about 36%); settings: cell-based VP16 transactivation luciferase reporter, at 8.9 µM, hits give high values
[12] = target: Nuclear receptor coactivator 2 (Homo sapiens) (UniProt Q15596); test: SRC2 coactivator transcriptional activity inhibitors, confirmation, cell-based, luminescence, HEK293, triplicate (AID 652008;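 active = mean inhibition above 46.5%, the solvent-only control mean plus 3 SD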;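 note: 0% = DMSO-treated cells and 100% = Gossypol at 36 µM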); settings: HEK293 GAL4-SRC2 luciferase reporter, at 8.9 µM, hits give high values
[13] = Gal4-VP16 luciferase reporter inhibitors, counter-screen for COUP-TFII antagonist project, cell-based, luminescence, HEK293 (AID 687007; in the data active = inhibition above about 13%); settings: at 8.5 µM, hits give high values
[14] = target: COUP transcription factor 2 (Homo sapiens) (UniProt P24468); test: NR2F2 transcriptional activity inhibitors, confirmation, cell-based, luciferase reporter, HEK293, triplicate (AID 687008;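 active = mean inhibition over three repeats above a set limit taken from the earlier primary screen, cut at about 38% in these data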;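 note: 100% = cells given the luciferase reporter alone without the COUP-TF2 vector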); settings: HEK293 NGFI-A luciferase reporter, luminescence; at 8.5 µM; hits give high values
Chain of COUP transcription factor 2 (Homo sapiens) (P24468 whole entry, looked up): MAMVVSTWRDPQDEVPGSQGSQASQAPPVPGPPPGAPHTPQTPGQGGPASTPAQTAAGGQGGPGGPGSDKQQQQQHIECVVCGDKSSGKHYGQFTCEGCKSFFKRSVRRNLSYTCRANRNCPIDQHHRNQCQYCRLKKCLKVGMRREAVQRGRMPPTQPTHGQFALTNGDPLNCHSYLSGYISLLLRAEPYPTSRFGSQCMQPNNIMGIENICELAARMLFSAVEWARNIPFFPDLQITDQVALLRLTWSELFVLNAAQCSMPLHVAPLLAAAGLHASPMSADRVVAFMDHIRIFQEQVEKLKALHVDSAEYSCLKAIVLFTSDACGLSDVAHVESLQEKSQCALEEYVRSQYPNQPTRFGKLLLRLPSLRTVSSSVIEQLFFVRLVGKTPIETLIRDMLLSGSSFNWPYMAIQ

Chain of Steroidogenic factor 1 (Homo sapiens) (Q13285 whole entry, looked up, the tested form may be a part): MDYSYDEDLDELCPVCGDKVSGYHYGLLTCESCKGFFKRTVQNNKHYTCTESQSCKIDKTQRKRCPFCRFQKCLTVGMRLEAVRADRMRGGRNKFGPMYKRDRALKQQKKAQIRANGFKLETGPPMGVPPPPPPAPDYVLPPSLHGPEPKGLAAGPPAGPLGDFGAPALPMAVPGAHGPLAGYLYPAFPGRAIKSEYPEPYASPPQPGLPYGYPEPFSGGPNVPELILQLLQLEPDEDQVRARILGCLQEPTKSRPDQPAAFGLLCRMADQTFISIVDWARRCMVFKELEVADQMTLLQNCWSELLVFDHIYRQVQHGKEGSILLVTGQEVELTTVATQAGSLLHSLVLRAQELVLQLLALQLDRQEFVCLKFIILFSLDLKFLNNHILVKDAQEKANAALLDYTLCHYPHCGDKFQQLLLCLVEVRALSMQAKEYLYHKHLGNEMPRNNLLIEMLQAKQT
Chain of Nuclear receptor coactivator 3 (Homo sapiens) (Q9Y6Q9 whole entry, looked up, the tested form may be a part): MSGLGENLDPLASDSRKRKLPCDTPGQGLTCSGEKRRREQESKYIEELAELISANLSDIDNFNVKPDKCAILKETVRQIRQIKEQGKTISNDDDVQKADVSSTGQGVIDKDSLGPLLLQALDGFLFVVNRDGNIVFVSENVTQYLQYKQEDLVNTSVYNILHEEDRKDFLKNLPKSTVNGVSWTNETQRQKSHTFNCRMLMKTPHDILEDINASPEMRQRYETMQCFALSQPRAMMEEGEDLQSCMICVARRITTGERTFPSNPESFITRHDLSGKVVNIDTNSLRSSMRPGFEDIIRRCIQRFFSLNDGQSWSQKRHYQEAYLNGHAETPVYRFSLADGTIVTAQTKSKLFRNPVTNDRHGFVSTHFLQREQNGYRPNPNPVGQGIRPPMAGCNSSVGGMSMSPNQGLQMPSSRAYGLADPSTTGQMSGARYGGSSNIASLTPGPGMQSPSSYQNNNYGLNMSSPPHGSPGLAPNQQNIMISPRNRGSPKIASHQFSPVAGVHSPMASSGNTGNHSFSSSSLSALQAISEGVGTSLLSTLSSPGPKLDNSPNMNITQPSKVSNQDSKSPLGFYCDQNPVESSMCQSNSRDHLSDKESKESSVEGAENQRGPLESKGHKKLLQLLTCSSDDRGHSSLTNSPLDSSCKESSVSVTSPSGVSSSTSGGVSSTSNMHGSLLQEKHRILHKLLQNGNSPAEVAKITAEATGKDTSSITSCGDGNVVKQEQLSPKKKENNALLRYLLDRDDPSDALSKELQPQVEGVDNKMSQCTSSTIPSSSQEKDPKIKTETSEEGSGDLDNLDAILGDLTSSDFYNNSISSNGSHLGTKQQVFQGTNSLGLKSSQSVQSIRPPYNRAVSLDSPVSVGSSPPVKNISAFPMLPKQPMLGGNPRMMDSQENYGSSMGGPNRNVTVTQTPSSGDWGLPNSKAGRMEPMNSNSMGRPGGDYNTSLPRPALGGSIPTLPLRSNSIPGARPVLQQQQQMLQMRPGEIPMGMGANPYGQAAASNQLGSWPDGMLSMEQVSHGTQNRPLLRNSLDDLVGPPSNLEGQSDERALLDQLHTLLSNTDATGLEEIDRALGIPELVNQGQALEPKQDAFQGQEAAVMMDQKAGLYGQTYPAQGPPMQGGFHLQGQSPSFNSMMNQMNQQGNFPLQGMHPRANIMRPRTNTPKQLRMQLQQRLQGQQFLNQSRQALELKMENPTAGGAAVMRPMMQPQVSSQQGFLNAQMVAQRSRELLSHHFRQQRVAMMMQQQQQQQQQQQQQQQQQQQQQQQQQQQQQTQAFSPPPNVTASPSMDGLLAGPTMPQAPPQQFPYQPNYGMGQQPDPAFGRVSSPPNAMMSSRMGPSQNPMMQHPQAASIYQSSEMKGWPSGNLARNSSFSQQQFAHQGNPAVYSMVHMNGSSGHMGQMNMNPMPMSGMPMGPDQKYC
Chain of Nuclear receptor subfamily 5 group A member 2 (Homo sapiens) (O00482 whole entry, looked up): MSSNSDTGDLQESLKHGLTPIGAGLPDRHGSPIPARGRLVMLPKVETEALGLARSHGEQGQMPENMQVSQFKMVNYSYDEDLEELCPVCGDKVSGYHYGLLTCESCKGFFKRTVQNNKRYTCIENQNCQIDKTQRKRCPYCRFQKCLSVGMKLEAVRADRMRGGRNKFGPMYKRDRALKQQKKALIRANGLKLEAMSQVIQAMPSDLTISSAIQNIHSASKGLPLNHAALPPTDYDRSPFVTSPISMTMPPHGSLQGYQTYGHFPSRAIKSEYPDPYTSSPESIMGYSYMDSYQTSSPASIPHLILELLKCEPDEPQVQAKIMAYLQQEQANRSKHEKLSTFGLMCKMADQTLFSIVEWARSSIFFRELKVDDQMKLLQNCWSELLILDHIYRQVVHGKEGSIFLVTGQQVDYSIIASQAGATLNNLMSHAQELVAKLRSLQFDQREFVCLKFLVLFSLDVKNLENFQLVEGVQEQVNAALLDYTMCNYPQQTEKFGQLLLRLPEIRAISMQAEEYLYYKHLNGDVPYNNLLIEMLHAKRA
Chain of Nuclear receptor coactivator 1 (Homo sapiens) (Q15788 whole entry, looked up, the tested form may be a part): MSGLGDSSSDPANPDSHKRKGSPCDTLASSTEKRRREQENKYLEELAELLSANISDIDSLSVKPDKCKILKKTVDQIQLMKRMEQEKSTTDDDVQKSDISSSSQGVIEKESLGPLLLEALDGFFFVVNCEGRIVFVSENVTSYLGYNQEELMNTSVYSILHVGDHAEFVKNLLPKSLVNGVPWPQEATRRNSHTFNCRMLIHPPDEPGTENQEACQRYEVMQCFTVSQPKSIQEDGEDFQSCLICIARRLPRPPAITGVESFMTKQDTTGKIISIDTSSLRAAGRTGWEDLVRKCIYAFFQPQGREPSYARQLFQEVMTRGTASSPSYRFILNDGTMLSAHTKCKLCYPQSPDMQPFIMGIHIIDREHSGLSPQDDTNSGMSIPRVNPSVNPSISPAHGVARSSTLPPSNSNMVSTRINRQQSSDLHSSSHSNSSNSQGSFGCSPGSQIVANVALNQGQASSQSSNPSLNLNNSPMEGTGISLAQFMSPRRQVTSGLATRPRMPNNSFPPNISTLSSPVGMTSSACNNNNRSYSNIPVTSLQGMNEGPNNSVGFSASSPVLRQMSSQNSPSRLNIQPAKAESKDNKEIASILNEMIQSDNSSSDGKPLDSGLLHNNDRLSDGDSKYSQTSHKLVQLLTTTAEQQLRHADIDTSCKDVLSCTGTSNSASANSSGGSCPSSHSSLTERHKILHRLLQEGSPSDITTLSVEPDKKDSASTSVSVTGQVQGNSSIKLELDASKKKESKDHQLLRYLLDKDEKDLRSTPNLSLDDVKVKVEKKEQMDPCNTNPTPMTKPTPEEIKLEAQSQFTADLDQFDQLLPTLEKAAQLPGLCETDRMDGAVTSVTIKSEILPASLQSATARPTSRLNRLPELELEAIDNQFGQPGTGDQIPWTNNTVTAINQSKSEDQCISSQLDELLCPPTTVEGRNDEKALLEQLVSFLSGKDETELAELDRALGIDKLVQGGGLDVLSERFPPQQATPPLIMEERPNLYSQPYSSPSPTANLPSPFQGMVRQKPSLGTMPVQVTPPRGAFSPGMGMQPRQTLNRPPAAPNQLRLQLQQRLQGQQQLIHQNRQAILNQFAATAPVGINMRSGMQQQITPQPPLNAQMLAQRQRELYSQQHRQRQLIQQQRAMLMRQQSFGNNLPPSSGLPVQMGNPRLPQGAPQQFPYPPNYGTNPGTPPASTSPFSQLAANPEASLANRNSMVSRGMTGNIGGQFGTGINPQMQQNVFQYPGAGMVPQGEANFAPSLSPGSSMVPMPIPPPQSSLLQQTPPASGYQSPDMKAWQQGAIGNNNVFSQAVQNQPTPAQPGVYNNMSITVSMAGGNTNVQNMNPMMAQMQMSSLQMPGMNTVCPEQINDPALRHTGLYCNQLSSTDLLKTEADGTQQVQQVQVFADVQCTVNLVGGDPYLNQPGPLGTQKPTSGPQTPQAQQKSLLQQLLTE
Chain of Photoreceptor-specific nuclear receptor (Homo sapiens) (Q9Y5X4 whole entry, looked up, the tested form may be a part): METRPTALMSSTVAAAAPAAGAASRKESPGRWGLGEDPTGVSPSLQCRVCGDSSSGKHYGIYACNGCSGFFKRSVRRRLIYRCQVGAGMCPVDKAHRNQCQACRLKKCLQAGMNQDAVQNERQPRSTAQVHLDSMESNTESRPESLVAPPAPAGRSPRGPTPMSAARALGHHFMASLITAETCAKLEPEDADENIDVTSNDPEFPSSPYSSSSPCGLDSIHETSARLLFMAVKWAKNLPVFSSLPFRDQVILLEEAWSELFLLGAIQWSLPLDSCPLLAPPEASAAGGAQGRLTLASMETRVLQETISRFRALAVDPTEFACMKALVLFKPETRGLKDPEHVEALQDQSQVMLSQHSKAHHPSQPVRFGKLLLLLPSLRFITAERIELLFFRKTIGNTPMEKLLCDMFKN

Structure (SMILES) | inhibition [1] | inhibition [2] | inhibition [3] | inhibition [4] | inhibition [5] | inhibition [6] | inhibition [7] | inhibition [8] | inhibition [9] | inhibition [10] | inhibition [11] | inhibition [12] | inhibition [13] | inhibition [14]
CC[n+]1c(-c2ccccc2)c2cc(N)ccc2c2ccc(N)cc21 | -43.8% | 52.4% (active) | 40.9% | 41.4% (active) | 68.7% (active) | 92.5% (active) | 77.7% (active) | 84.8% (active) | – | – | – | – | – | –
C[C@H]1O[C@@H](OC2CC[C@]3(C=O)[C@H]4CC[C@]5(C)[C@@H](C6=CC(=O)OC6)CC[C@]5(O)[C@@H]4CC[C@]3(O)C2)CC2OC(C)(C)OC21 (stereo partly drawn) | 94.5% (active) | 85.3% (active) | 65.8% (active) | 83.1% (active) | 97.6% (active) | 111% (active) | 99.5% (active) | 93.3% (active) | – | – | – | – | – | –
C[C@H]1CCC[C@@H](O)CCC/C=C/c2cc(O)cc(O)c2C(=O)O1 | 61.8% (active) | 63.4% (active) | 29.2% | 56.1% (active) | – | – | – | – | – | – | – | – | – | –
CCC(C)(O)C(=O)OC1C(=O)OC2CC3C(C)=CC(=O)C(O)C3(C)C3C4(O)OCC23C1C(C)C4O (stereo not drawn) | 97.1% (active) | 96.7% (active) | 94.3% (active) | 96.4% (active) | 96.1% (active) | 109% (active) | 97.6% (active) | 96.8% (active) | 98.7% (active) | 86.9% (active) | 80.7% (active) | 74.8% (active) | 31.2% (active) | 90.8% (active)
COC(=O)[C@]12OC[C@]34C([C@@H](O)[C@@H]1O)[C@]1(C)CC(=O)C(O)=C(C)[C@@H]1C[C@H]3OC(=O)[C@H](O)[C@@H]24 (stereo partly drawn) | 71.6% (active) | 64.2% (active) | -32.4% | 68.8% (active) | – | – | – | – | – | – | – | – | – | –
